# Bioassay records: PubChem BioAssay, National Center for Advancing Translational Sciences (NCATS)
# D2 ag-1 = human D2 receptor agonism in beta-arrestin assay; DiscoveRx PathHunter D2 beta-arrestin, luminescence, 90 min; 100% = 57 uM dopamine signal; activation, % (test concentration not listed); AID 624465; P14416; 0.084% of 360,000 active; in the data active = activation above about 40%; inconclusive = between about 15% and that limit
# Target sequence (P14416 whole entry, looked up): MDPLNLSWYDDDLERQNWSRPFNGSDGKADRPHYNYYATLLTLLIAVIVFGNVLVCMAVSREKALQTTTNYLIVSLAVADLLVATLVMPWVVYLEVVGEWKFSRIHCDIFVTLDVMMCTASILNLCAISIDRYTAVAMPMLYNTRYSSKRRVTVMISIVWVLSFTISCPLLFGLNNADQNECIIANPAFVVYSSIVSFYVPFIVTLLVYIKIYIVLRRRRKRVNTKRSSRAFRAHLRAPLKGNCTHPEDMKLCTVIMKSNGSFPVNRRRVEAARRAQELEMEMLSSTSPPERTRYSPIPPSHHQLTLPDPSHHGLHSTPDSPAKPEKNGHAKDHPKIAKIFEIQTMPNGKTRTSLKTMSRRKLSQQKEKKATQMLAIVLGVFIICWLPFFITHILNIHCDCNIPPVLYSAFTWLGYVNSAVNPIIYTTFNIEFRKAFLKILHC
#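 Agonist mode: compounds alone added to overnight-plated D2 PathHunter cells for 90 min at 37 C, with 57 uM final dopamine (EC100) defining full response. Beta-arrestin recruitment detected by chemiluminescent reagent, read after 1 h at ambient temperature.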
# D2 antagonist = D2 dopamine receptor (human) antagonism | AID 485344 | 2% of 340,000 active | HEK293 TREx D2 cells, calcium flux, dopamine EC80 | inhibition, % at 10 µM; in the data active = inhibition above about 30%; inactive = below that, where a call was filed
#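 Tetracycline-induced HEK293 T-REx cells expressing D2 force-coupled to calcium signalling were dye-loaded, exposed to compound for 180 s, then challenged with an EC80 of dopamine; calcium flux was followed kinetically for a further 180 s.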
# D2 PAM-1 = human D2 receptor positive allosteric modulation; P14416; DiscoveRx D2 beta-arrestin cells, luminescence, 90 min; 100% = 57 uM dopamine signal; potentiation, % (no concentration beside the values); 0.23% of 360,000 active; in the data active = potentiation above about 50%; inconclusive = mostly about 30% to 49%
#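 D2 cells co-treated with compound plus 50 nM dopamine (EC20) for 90 min at 37 deg C to detect potentiation. Beta-arrestin recruitment was read as enzyme-fragment luminescence after 1 h at ambient temperature. Full response was set by 57 uM dopamine.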
# D2 PAM-2 = positive allosteric modulators of human D2 dopamine receptor. HEK293 T-REx D2, calcium flux, EC20 dopamine potentiation. P14416. 0.34% of 340,000 active. potentiation, % at 10 µM;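 active = potentiation over 3 SD above the plate norm, cut at about 30% in these data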
#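 Primary screen. Calcium kinetics in induced HEK293 T-REx D2 cells: compound pre-addition 180 s, EC20 dopamine, 180 s more.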
# D2 ag-2 = D2 dopamine receptor (human) agonism | P14416 | HEK293 T-REx D2 cells, calcium flux agonist mode | activation, % at 2 µM | 0.53% of 340,000 active;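 active = activation over 3 SD above normal in the single-dose calcium agonist read, cut at about 30% in these data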
#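 Agonism scored from kinetic calcium signal (1 read/sec, 180 s) following compound pin transfer, after a 10 s baseline. Cells: HEK293 Trex line expressing inducible D2 receptor coupled to calcium, dye-loaded after overnight culture at 30 C.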
# D3 ag = D3 receptor agonism confirmed, beta-arrestin readout. shares compounds with D2 ag-2. DiscoveRx D3 beta-arrestin cells, luminescence, 90 min. 4% of 2,300 active. AID 720506. Potency, µM (doses to about 76.9 µM), most hits filed as activators; note: nearly all actives have a fitted effect of over 70% in size
# D2 ag-3 = counter-screen for D3 agonists: human D2 dopamine receptor agonism; AID 720507; DiscoveRx PathHunter D2 beta-arrestin, luminescence, 90 min; response scale: percent relative to full dopamine signal; 5.9% of 2,300 active; Potency, µM (titrated, usually from 76.9 µM), actives largely listed as activators; shares compounds with D2 ag-2; note: nearly all actives have a fitted effect of over 70% in size
# A number is an active result; i = inactive; ? = inconclusive; nt = not tested or not shown. A selection: hits, their analogues and other compounds. The true share with any hit is near 2.4%. Unless noted, calls come from the whole dose curve; as a rule, active = well fitted activation curve with a large enough effect; inconclusive = small, poorly fitted or top-dose-only effect; inactive = flat fitted curve, though single readings scatter.
SMILES,D2 ag-1,D2 antagonist,D2 PAM-1,D2 PAM-2,D2 ag-2,D3 ag,D2 ag-3
CCN1CCN(C(=O)CNC(=O)c2nn(-c3ccc(OC)cc3)c(=O)c3ccccc23)CC1,i,i,i,i,51.1,i,i
O=C(NC1CC1)c1cccc(NC(=O)c2cc(S(=O)(=O)N3CCOCC3)ccc2Cl)c1,i,i,i,i,i,nt,nt
CC1(c2ccc(OC(F)F)cc2)NC(=O)N(CC(=O)Nc2cccnc2Cl)C1=O (stereo not drawn),i,i,i,i,i,i,i
Cc1cccc(CN2CCN(c3ncccn3)CC2)c1,?,83,?,i,87,?,7.9µM
COc1cc(OC)cc(C(=O)N2CCC(C(=O)NCCc3ccccc3)CC2)c1,i,i,i,i,i,nt,nt
CN(C(=O)c1ccc(NC(=O)Cc2cccc(NC(=O)C3CCN(C(=O)C4CC4)CC3)c2)cc1)C1CCCC1,i,i,i,i,i,i,i
Cc1ccc(Cl)cc1NC(=O)Cn1c(=O)n(Cc2ccccc2)c(=O)c2oc3ccccc3c21,nt,nt,nt,i,i,nt,nt
Cc1cc(NC(=O)CSCC(=O)Nc2cc(C(F)(F)F)ccc2N2CCOCC2)no1,i,i,i,i,i,i,i
CCCc1ccc(Oc2cc(NN3CCCCC3)c([N+](=O)[O-])cc2[N+](=O)[O-])cc1,i,i,i,i,i,nt,nt
C=CCOC(=O)/C(=C\C=C\c1ccccc1)NC(=O)c1ccccc1,i,i,i,i,i,nt,nt
COc1cc2c(C#CCCO)c(-c3ccsc3)oc(=O)c2cc1OC,i,nt,i,nt,nt,nt,nt
CC(=O)Nc1ccc(SCCN2CC[C@@H](C)CCC2=O)cc1,i,i,i,i,i,i,i
CC(C)(C)c1ccc(O)c(N=Cc2cc(Br)ccc2O)c1,i,i,i,i,i,nt,nt
COC(=O)Cc1ccc(NC(=S)N2CCN(c3cccc(O)c3)CC2)cc1,i,i,i,i,43.6,28.2µM,?
CCCN(CCC)CCCNC(=O)CC1Nc2ccccc2NC1=O (stereo not drawn),i,i,i,i,50.8,i,i
CCOC(=O)c1sc(NC(=O)c2c(CC)noc2C)nc1C,i,i,i,i,i,i,i
CC(CSC(=O)c1ccccc1)C(=O)N1c2ccccc2CC1C(=O)O (stereo not drawn),i,nt,i,nt,nt,nt,nt
C[C@H]1[C@H](C)CC[C@]2(C)CC[C@]3(C)C(=CC(=O)C4[C@@]5(C)CC[C@H](O)C(C)(C)C5CC[C@]43C)[C@H]12 (stereo partly drawn),i,i,i,i,i,i,i
CCOc1ccc2nc(N(CCCN(C)C)C(=O)c3ccc(S(=O)(=O)N4CCCC4)cc3)sc2c1,i,31,i,i,i,i,i
O=C(N/N=C/C(Br)=C/c1ccccc1)c1ccncc1,i,i,i,i,i,nt,nt
CCCCn1c(N)c(N(CC(C)C)C(=O)c2ccc(OCc3c(C)noc3C)cc2)c(=O)[nH]c1=O,i,i,i,i,i,nt,nt
CCOc1ccccc1NC(=O)CCS(=O)(=O)c1ccc2c(c1)oc(=O)n2C,nt,nt,nt,i,i,nt,nt
CCOC(=O)N1CCc2c(sc(N)c2C#N)C1,?,58.2,54.1,i,74.5,?,?
OC(COCc1ccccc1)CN1CCN(c2ccccc2)CC1 (stereo not drawn),i,85.7,i,i,86.3,?,?
CC1(C)CC(=O)C=C(/C=C/c2ccccc2)C1,i,i,i,i,i,i,i
SMILES,D2 ag-1,D2 antagonist,D2 PAM-1,D2 PAM-2,D2 ag-2,D3 ag,D2 ag-3
Cn1cc[nH]c1=S,i,i,i,i,i,i,i
CSCCC(NC(=O)c1ccco1)C(=O)N1CCCCCCC1 (stereo not drawn),i,i,i,i,i,nt,nt
O=C(CCN1CCN(c2ccccc2F)CC1)Nc1ccc2c(c1)OCO2,?,86,i,i,80,?,?
COc1ccc(-c2nc3n(c(=O)c2C#N)CCS3)cc1,i,nt,i,nt,nt,nt,nt
CC(=O)Nc1ccc(S(=O)(=O)N(C)c2ccc(OCC(=O)Nc3ccccc3C(C)=O)cc2)cc1,i,i,i,i,i,nt,nt
CCN(CC(=O)Nc1ccc(OC)cc1)C(=O)Cc1coc2cc(C)c(C)cc12,i,i,i,i,i,nt,nt
COc1cc(NC(=O)NCCN2CCN(c3ccccc3)CC2)cc(OC)c1OC,i,76,i,i,75,i,?
CC(C)C[C@@H](CO)N1CCN(Cc2ccccc2)CCC1=O,i,nt,i,i,nt,nt,nt
Cc1ccccc1Oc1ccc2c(c1)[C@@H]1C[C@H](N(C)C(=O)c3cccnc3)[C@H]([C@H](C)O)C(=O)N1CC2,i,nt,i,nt,nt,nt,nt
O=C(NC1CCCCCC1)C1CCN(C(=O)N2CCOc3ccccc32)CC1,nt,nt,nt,i,i,nt,nt
O=C(CCCNC(=O)c1ccc(Cl)cc1)Nc1ccccc1C(F)(F)F,i,i,i,i,i,nt,nt
Cn1cccc1/C=N/NC(=O)c1cc2ccccc2cc1O,i,i,i,i,i,nt,nt
Cn1c(CN2CCOCC2)c(C#N)c2ccccc21,i,i,i,i,i,nt,nt
COCCCNC(=O)C1CCC(Cn2c(=O)c3sccc3n(C)c2=O)CC1 (stereo not drawn),nt,nt,nt,i,i,nt,nt
CCN(CC)c1ccc2cc(S(=O)(=O)c3ccc(C)cc3)c(=O)oc2c1,i,i,i,i,i,i,i
CCOc1ccc(/C=N/NC(=O)c2ccc(O)cc2)cc1CN1CC2CC(C1)c1cccc(=O)n1C2 (stereo not drawn),i,nt,i,i,nt,i,i
CC(C)(C)c1cc(CCC(=O)NNC(=S)NC(=O)c2ccccc2)cc(C(C)(C)C)c1O,i,nt,i,nt,nt,i,i
O=C(CN1CCCC1)Nc1cc(C(F)(F)F)cc(C(F)(F)F)c1,i,i,i,i,51.0,i,i
O=C(Cc1csc(Nc2nc(=S)[nH]c3ccccc23)n1)NCCCN1CCN(c2ccccc2F)CC1,i,67.4,i,i,47.4,i,i
Clc1nc(Cl)nc(NCCC2=CCCCC2)n1,i,i,i,i,i,nt,nt
O=C1CCN(CCCc2ccccc2)CCN1[C@H](CO)c1ccccc1,i,i,i,i,i,?,i
CCC(=NCCc1ccccc1)C1=C(O)CCC1=O,i,i,i,i,49.4,i,i
Fc1ccccc1N1CCN(CCCNc2ccc3nncn3n2)CC1,43,90,i,i,95,?,?
Cn1cccc1/C=N/n1c(-c2ccco2)n[nH]c1=S,i,i,i,i,i,nt,nt
